Results filed as inconclusive are left out. The source made the active and inactive calls. Unless noted, calls follow the shape of the full dose curve. Positions of bridges follow the written chain, without caps; N, C: chain ends. Non-standard residues stand in square brackets, D forms with d. Residues, ends and D or L forms follow the SMILES beside them. ξ: configuration not given here. *: point of attachment. Octanoyl(6-Me) = CCC(C)CCCCC(=O)*; ξThr(3R) = C[C@@H](O)C(N)C(=O)O; dDab = NCC[C@@H](N)C(=O)O; Dab = NCC[C@H](N)C(=O)O
Assays:
[1] = qHTS drug screen for cell cycle checkpoint inhibitors in PARPi-resistant BRCA-mutant ovarian cancer cell lines. (AID 1963452); conditions: PEO1/OlaR viability, CellTiter-Glo luminescence, 96 h; for Z-AUC: stronger effect = lower value
Method in brief: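 PEO1, PEO4 and PEO1/OlaR ovarian cancer cells, 600 per well, exposed 96 h at 37C to a dilution series. Viability read by CellTiter-Glo luminescence, normalized to DMSO and empty wells; activity summarized as Z-AUC.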

3D7 = experiment: qHTS profiling for inhibitors of Plasmodium falciparum proliferation (AID 504749; active = well fitted inhibition curve with a large enough effect; also: nearly all actives have a fitted effect of over 60% in size); conditions: P. falciparum in erythrocytes, SYBR Green DNA, 72 h; series mostly up to 28.7 µM
Method in brief: (§1)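 Parasite proliferation within erythrocytes, 72 h exposure. Endpoint: SYBR Green I fluorescence after overnight lysis at room temperature. Controls: 0.29 uM artemisinin, DMSO.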

7G8 = experiment: as above; conditions: P. falciparum in erythrocytes, SYBR Green DNA, 72 h; series mostly up to 28.7 µM
Method in brief: as §1

[2] = qHTS for identification of novel therapeutic agents for treatment of microphthalmiaassociated transcription factor (MiT) renal cell carcinoma (RCC) (AID 1963991); conditions: CellTiter-Glo, 48 h; for z-score: stronger effect = lower value; for Potency: active = Z-AUC below -0.8 in all three lines
Method in brief: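 Three TFE3-fusion RCC cell lines (UOK109, UOK124, UOK145), 500 cells/well, were exposed to the 1912-compound MIPE 4.0 library for 48 hours at 37 C. Viability was read by CellTiter-Glo luminescence, normalised to DMSO (100%) and empty wells (0%), with 11-concentration curve fits.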

[3] = measured here: PEO1 parental Z-AUC
[4] = TFE3-RCC UOK109 viability, measured here: UOK109 Z-AUC
[5] = TFE3-RCC viability, measured here: UOK124 Z-AUC
[6] = TFE3-RCC viability, measured here: UOK145 Z-AUC
Potency is read from the fitted curve at half-maximal effect.

Row | Compound | Z-AUC [1] | Z-AUC [1, 3] | Z-AUC ([1]; measured here: PEO4 Z-AUC) | Potency (3D7) | Potency (7G8) | z-score [2, 4] | z-score [2, 5] | z-score [2, 6] | Potency [1] | Potency ([2]; TFE3-RCC UOK109 viability)
1 | Nc1ccc(C(=O)Nc2cccc(-c3nc(N4CCOCC4)c4oc5ncccc5c4n3)c2)cn1 | 0.0788 (inactive) | -0.164 | 0.731 | – | – | – | – | – | – | –
2 | COc1cc(C(=O)NC2CCN(C)CC2)ccc1Nc1ncc2c(n1)N(C1CCCC1)CCC(=O)N2C(C)C | -0.77 (inactive) | 0.079 | -0.318 | – | – | – | – | – | – | –
3 | CC(C)c1cc(C(C)C)c(CC(=O)NS(=O)(=O)Oc2c(C(C)C)cccc2C(C)C)c(C(C)C)c1 | 0.134 (inactive) | 0.546 | 1.13 | – | – | – | – | – | – | –
4 | CCN(CC)CCCCNc1ncc2c(n1)N(C)C(=O)N(c1c(Cl)c(OC)cc(OC)c1Cl)C2 | 0.806 (inactive) | 1.27 | 0.972 | – | – | – | – | – | – | –
5 | C#Cc1cccc(Nc2ncnc3cc(OCCOC)c(OCCO)cc23)c1 | 0.364 (inactive) | 0.383 | 0.173 | – | – | – | – | – | – | –
6 | COc1ccc(S(=O)(=O)Nc2cc(-c3c(O)ccc4ccccc34)c(O)c3ccccc23)cc1 | 0.502 (inactive) | 0.417 | 0.118 | – | – | – | – | – | – | –
7 | Cc1ccc2nc(NCCN)c3ncc(C)n3c2c1 | 0.876 (inactive) | 0.537 | 1.09 | – | – | – | – | – | – | –
8 | COc1cccc2c1C(=O)c1c(O)c3c(c(O)c1C2=O)C[C@@](O)(C(=O)CO)C[C@@H]3O[C@H]1C[C@H](N)[C@H](OC2CCCCO2)[C@H](C)O1 (some centres undefined) | – | – | – | 2240 nM (active) | 794 nM (active) | – | – | – | – | –
9 | Cc1cc(O)c2c(c1)C(=O)c1cccc(O)c1C2=O | -0.855 (inactive) | 0.00192 | -0.281 | – | – | -0.138 | 0.712 | 0.0822 | – | –
10 | CCC(C)CCCCC(=O)N[C@@H](CCN)C(=O)NC(C(=O)N[C@H](CCN)C(=O)N[C@@H]1CCNC(=O)C([C@@H](C)O)NC(=O)[C@@H](CCN)NC(=O)[C@@H](CCN)NC(=O)[C@@H](CC(C)C)NC(=O)[C@H](Cc2ccccc2)NC(=O)[C@H](CCN)NC1=O)[C@@H](C)O (stereo partly drawn) ({Octanoyl(6-Me)}-[Dab][ξThr(3R)][dDab][dDab][Dab]F[dL][dDab][dDab][ξThr(3R)]; lactam 4-C) | 1.19 (inactive) | 0.672 | 0.762 | – | – | 0.782 | 0.881 | 0.703 | – | –
11 | O=C1c2cccc(O)c2C(=O)c2c(O)cc(CO)cc21 | 0.225 (inactive) | -0.222 | -0.301 | – | – | 0.181 | 0.143 | 0.0189 | – | –
12 | CC(C)C[C@H](NC(=O)CNC(=O)c1cc(Cl)ccc1Cl)B1OC(=O)CC(CC(=O)O)(C(=O)O)O1 (some centres undefined) | – | -3.29 | -3.23 | – | – | -1.14 | -3.62 | -2.91 | 43.6 nM (active) | 83.3 nM (active)
13 | C=C[C@@H]1CN2CCC1C[C@H]2[C@H](O)c1ccnc2ccc(OC)cc12 (some centres undefined) | -0.116 (inactive) | 0.594 | 0.97 | – | – | 0.232 | 0.335 | 0.288 | – | –
14 | Cn1cc(C[C@@H](N)C(=O)O)c2ccccc21 | 0.11 (inactive) | 1.01 | 0.769 | – | – | 1.28 | 1.02 | 1.04 | – | –
15 | CC(C)C[C@H](NC(=O)[C@@H](NC(=O)c1cccc(-c2ccccc2)n1)[C@@H](C)O)B(O)O | – | -2.93 | -3.51 | – | – | -1.47 | -3.68 | -3.39 | 60.1 nM (active) | 469 nM (active)
16 | Nc1ccn(C[C@@H](CO)OCP(=O)(O)O)c(=O)n1 | -1.33 (inactive) | -0.089 | -0.602 | – | – | 1.6 | 1.03 | 1.52 | – | –
17 | CC(=O)OC[C@@H]1O[C@@H](n2ccc(=O)[nH]c2=O)[C@H](OC(C)=O)[C@H]1OC(C)=O | 0.415 (inactive) | 0.423 | 0.195 | – | – | 0.396 | 1.22 | 0.244 | – | –
18 | CC(C(C)N1CC(=O)NC(=O)C1)N1CC(=O)NC(=O)C1 (centres undefined) | 0.386 (inactive) | 0.374 | 0.397 | – | – | -0.243 | -1.76 | -0.193 | – | –
19 | COc1ccc(C=Cc2cc(OC)c(OC)c(OC)c2)cc1NC(=O)[C@H](N)CO | – | -1.39 | -1.42 | – | – | -2.33 | -3.86 | -1.55 | 54.9 nM (active) | 10.5 nM (active)
20 | CCCCCCCCCCCCc1ccc(S(=O)(=O)Nc2nncs2)cc1 | -0.392 (inactive) | 0.179 | 0.202 | – | – | 1.37 | 2.17 | 1.03 | – | –
21 | OC[C@H]1OC(O)C[C@@H](O)[C@H]1O (some centres undefined) | -0.67 (inactive) | -0.645 | -0.88 | – | – | 1.34 | 0.406 | -0.0329 | – | –
22 | CNC(=O)Nc1ccc(-c2nc(N3CC4CCC(C3)O4)c3cnn(C4CCC5(CC4)OCCO5)c3n2)cc1 | -0.248 (inactive) | -0.236 | -1.02 | – | – | -1.43 | -1.26 | -2.73 | – | 41.8 nM (active)
23 | O=C1NC(O)CCN1[C@@H]1O[C@H](CO)[C@H](O)[C@H]1O (some centres undefined) | -0.827 (inactive) | -1.1 | -1.36 | – | – | 0.896 | 0.732 | 0.58 | – | –
24 | O=C(CN1C(=O)C2(CCCC2)NC[C@H]1c1cc(F)cc(F)c1)Nc1ccc2c(c1)C[C@@]1(C2)C(=O)Nc2ncccc21 | 0.0664 (inactive) | -0.0432 | 0.449 | – | – | 1.1 | 0.765 | 1.18 | – | –
25 | C[C@@H]1CC[C@@]2(OC1)OC1CC3C4CC=C5CC(O)CCC5(C)C4CCC3(C)C1[C@@H]2C (some centres undefined) | 0.426 (inactive) | 0.314 | 0.526 | – | – | 0.586 | 0.304 | 0.634 | – | –
